Experiment [1] concerns the target Tyrosine-protein kinase SYK (Homo sapiens) (UniProt P43405). Particulars: at 10 µM.
The target of experiment [2] is T1, Mitogen-activated protein kinase kinase kinase 7 (Homo sapiens) (UniProt O43318).
T1 sequence (whole entry): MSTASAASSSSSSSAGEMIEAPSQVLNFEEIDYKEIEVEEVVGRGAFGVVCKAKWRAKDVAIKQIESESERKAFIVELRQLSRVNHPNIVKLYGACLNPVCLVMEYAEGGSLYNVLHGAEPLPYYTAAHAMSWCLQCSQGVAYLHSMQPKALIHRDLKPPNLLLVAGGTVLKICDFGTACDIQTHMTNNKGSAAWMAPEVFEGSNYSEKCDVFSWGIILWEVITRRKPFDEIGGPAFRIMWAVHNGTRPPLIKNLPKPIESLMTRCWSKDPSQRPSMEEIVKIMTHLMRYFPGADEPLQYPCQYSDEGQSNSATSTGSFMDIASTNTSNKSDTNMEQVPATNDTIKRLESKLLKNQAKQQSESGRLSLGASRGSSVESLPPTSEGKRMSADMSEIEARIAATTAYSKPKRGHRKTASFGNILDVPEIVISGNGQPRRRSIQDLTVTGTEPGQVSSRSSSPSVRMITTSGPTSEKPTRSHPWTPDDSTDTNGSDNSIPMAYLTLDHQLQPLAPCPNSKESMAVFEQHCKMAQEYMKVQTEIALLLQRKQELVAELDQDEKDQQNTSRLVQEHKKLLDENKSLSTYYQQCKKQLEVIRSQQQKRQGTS
Particulars: at 1 µM.

Experiment [3] has as its target T1, Mitogen-activated protein kinase kinase kinase 7 (Homo sapiens). The settings on record: at 10 µM.
The target of experiment [4] is T2, Serine/threonine-protein kinase TAO1 (Homo sapiens) (UniProt Q7L7X3).
T2 sequence (whole entry): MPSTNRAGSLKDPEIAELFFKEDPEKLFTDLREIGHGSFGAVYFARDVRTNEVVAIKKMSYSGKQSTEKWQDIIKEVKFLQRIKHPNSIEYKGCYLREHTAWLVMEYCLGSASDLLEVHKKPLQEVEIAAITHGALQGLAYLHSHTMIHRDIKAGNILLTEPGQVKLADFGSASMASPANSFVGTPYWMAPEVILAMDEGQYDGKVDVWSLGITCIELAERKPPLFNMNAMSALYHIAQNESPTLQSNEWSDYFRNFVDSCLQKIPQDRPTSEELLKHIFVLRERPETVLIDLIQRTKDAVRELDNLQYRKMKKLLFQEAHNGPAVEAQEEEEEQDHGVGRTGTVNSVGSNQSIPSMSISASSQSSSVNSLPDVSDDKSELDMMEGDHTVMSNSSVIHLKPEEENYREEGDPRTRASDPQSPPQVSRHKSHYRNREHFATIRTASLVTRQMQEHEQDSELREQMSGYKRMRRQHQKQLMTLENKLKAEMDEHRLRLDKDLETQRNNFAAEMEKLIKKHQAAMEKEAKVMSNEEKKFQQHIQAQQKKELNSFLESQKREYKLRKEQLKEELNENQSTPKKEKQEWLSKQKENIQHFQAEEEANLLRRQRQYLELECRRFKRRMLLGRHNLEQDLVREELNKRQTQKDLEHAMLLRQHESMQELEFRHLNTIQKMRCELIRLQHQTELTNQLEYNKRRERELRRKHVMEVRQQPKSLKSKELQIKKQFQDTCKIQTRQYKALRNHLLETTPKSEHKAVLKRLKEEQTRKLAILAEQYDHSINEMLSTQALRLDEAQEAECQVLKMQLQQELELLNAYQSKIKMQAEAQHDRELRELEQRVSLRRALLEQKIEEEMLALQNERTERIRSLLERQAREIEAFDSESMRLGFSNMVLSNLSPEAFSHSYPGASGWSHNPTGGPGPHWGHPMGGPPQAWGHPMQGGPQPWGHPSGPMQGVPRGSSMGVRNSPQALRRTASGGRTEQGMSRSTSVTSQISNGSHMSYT
The settings on record: at 1 µM.

The target in experiment [5] is T2, Serine/threonine-protein kinase TAO1 (Homo sapiens). Particulars: at 10 µM.
The target in experiment [6] is T3, Serine/threonine-protein kinase TAO2 (Homo sapiens) (UniProt Q9UL54).
T3 sequence (whole entry): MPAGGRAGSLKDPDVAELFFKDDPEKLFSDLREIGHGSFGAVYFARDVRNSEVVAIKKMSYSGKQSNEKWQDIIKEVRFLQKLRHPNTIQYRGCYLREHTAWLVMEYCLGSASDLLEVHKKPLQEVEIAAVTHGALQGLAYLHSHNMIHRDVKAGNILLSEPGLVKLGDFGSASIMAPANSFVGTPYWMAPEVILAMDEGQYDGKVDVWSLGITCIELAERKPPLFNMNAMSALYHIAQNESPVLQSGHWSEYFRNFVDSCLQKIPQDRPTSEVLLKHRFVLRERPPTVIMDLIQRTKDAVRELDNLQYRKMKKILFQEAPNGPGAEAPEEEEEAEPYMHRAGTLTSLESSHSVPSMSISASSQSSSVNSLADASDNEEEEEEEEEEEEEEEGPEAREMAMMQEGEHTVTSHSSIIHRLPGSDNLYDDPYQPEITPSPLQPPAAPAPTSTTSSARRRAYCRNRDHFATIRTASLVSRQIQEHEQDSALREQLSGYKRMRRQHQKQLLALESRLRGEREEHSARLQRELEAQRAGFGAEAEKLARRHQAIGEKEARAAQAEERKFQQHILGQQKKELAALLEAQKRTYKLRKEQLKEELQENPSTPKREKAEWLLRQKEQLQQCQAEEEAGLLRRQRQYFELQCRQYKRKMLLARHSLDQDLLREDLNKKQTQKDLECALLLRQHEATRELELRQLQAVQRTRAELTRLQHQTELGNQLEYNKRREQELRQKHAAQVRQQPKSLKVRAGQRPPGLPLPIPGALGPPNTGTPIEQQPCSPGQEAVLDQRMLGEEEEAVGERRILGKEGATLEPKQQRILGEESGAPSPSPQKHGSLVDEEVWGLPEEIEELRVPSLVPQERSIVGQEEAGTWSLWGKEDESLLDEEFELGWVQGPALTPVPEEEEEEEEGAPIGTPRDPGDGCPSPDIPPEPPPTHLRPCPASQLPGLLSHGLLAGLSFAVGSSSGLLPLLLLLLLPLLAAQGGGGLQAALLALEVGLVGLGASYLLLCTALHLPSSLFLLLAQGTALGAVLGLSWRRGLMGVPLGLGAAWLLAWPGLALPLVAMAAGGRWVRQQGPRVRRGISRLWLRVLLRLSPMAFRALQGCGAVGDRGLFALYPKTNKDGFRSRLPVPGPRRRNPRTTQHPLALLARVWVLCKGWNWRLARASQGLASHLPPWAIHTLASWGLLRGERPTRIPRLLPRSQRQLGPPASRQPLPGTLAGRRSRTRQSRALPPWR
Particulars: at 1 µM.

Experiment [7] addresses T3, Serine/threonine-protein kinase TAO2 (Homo sapiens). Particulars: at 10 µM.
For experiment [8], the target named is T4, Serine/threonine-protein kinase TAO3 (Homo sapiens) (UniProt Q9H2K8).
T4 sequence (whole entry): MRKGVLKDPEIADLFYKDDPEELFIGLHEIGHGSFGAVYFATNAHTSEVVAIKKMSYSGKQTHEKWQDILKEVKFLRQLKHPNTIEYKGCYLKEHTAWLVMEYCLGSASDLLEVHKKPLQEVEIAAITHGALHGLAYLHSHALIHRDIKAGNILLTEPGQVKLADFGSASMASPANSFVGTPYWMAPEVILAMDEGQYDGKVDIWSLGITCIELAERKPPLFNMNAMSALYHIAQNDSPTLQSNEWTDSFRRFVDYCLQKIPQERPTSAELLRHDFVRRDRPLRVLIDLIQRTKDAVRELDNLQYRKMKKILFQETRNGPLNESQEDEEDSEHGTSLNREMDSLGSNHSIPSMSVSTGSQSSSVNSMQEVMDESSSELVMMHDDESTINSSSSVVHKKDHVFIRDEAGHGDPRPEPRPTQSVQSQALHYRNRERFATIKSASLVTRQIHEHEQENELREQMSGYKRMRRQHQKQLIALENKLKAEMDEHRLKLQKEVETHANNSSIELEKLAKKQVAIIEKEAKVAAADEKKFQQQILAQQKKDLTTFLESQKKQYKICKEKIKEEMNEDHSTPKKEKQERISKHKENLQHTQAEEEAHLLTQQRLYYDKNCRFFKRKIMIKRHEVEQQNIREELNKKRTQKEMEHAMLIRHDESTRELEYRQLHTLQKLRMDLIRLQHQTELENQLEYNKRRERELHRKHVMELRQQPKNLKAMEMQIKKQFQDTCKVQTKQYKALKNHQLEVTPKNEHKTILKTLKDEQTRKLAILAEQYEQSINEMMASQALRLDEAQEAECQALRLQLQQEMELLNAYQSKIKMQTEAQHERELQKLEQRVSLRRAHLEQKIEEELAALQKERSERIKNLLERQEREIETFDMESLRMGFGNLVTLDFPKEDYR
The settings on record: at 1 µM.

Experiment [9] deals with T4, Serine/threonine-protein kinase TAO3 (Homo sapiens). The settings on record: at 10 µM.
Experiment [10] deals with T5, Serine/threonine-protein kinase TBK1 (Homo sapiens) (UniProt Q9UHD2).
T5 sequence (whole entry): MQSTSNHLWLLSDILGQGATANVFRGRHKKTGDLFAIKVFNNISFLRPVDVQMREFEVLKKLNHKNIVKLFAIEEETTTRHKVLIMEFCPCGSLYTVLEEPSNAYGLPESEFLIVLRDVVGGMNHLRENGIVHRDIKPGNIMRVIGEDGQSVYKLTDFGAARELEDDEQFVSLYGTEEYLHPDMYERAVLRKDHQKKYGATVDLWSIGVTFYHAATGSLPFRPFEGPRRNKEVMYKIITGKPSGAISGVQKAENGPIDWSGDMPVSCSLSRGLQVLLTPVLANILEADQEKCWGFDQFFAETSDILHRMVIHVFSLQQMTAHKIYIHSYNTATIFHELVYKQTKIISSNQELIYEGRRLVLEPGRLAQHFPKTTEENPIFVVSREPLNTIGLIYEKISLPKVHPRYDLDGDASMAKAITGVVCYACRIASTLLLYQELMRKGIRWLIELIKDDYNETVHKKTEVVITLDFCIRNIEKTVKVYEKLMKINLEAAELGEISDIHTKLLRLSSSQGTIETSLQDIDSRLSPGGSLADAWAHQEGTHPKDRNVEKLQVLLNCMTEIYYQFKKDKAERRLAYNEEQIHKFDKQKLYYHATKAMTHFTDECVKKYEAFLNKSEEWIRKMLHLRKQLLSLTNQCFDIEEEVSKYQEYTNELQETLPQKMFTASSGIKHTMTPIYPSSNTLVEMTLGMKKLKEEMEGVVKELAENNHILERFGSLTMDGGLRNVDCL
Particulars: at 1 µM.

Structures are written as SMILES.

Take `COc1ccc(OC)c2c(=S)c3ccccc3[nH]c12`: the residual activity stood at 96% in [1]; 95% in [2]; 81% in [3]; 82% in experiment [4]; 91% in [5]; 90% in [6]. Besides, the residual activity in experiment [7] came to 87%; in experiment [8], 96%; in experiment [9], 90%; in experiment [10], 82%.

The values are drawn from ChEMBL document CHEMBL2218924, “A broad activity screen in support of a chemogenomic map for kinase signalling research and drug discovery” (Biochem J, 2013).
